Most compounds without a hit are left out; they make up all but 7.3% or so of the library.
HCV inh: inhibitors of hepatitis C virus infection; Huh7.5.1 HCVcc-Cre infection, luciferase reporter, 44 h; Potency, µM (titrated, usually from 41.8 µM), hits mostly inhibitors; 340,000 compounds, 3.4% hits
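Luciferase read-out (15 sec integration) after a 15 min room-temperature substrate step quantifies HCVcc-Cre infection. Cells, 1,000 per well, had compound added 4 h post-plating, then virus at ~0.5 moi, and were cultured 44 h.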
AmpC no deterg: inhibitors of E. coli AmpC beta-lactamase without detergent. P00811. AmpC nitrocefin hydrolysis, absorbance 480 nm, 0.0001% Triton. Potency, µM (series often up to 57.1 µM), usual class: inhibitors. 330,000 compounds, 0.52% hits; note: nearly all actives have a fitted effect of over 20% in size
Target sequence (P00811 whole entry, looked up): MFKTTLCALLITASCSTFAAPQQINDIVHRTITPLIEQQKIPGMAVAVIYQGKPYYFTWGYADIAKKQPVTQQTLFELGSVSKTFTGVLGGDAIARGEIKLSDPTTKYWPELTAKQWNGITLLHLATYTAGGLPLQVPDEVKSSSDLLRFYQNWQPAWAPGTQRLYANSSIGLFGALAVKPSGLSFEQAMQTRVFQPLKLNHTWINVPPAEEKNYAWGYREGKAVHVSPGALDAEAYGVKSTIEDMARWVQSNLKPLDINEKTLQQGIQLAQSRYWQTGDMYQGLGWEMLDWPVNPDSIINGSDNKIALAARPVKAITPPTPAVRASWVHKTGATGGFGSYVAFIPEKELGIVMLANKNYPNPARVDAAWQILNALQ
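AmpC (5.3 nM in the dispensed reagent) in 20 mM phosphate pH 7.0 with 0.01% (detergent screen) or 0.0001% Triton X-100 was preincubated with compounds for 15 min at room temperature. Nitrocefin was then added from an 800 uM solution, and hydrolysis was followed at 480 nm.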
FMDV inh: foot and mouth disease virus antiviral activity | 410,000 compounds, 1.2% hits | FMDV antiviral cell-based qHTS | Potency, µM (doses to about 57.9 µM), actives largely listed as inhibitors; calls by dose curve; tested in HEK293T cells; note: read-out not given here; nearly all actives have a fitted effect of over 45% in size
AmpC detergent: inhibitors of E. coli AmpC beta-lactamase with detergent; P00811; AmpC hydrolysis of nitrocefin, absorbance 480 nm, 0.01% Triton; Potency, µM (top dose mostly 114 µM), most hits filed as inhibitors; 370,000 compounds, 0.041% hits; note: nearly all actives have a fitted effect of over 25% in size
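AmpC (5.3 nM in the dispensed reagent) in 20 mM phosphate pH 7.0 with 0.01% (detergent screen) or 0.0001% Triton X-100 was preincubated with compounds for 15 min at room temperature. Nitrocefin was then added from an 800 uM solution, and hydrolysis was followed at 480 nm.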
HCMV antiviral: inhibitors of human cytomegalovirus; 410,000 compounds, 4.5% hits; activity change, negative = inhibition, % at 57.5 µM; HFF cells, HCMV-luciferase reporter, 72 h; stronger effect = lower value; in the data active = activity change below about -60%; inconclusive = no clear call, values can overlap the other calls; inactive = above about -39%
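Steps: HFFs plated, 16 h 37C; compounds added; HCMV-luciferase added to MOI 1 PFU/cell; 72 h 37C; OneGlo reagent, 5 min room temperature; luminescence read, normalized to controls.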
Of the large screens only hits and unclear results are named; the others gave an inactive call. Unless noted, calls come from the whole dose curve; as a rule, active = well fitted curve in the direction sought with a large enough effect; inconclusive = small, poorly fitted or top-dose-only effect, or another doubt; inactive = no such curve, though single readings can be large; an effect the other way counts as inactive or inconclusive.

COc1cc2nc(Cl)nc(N3CCCCC3)c2cc1OC	none
CCOc1ccc(NC(=O)Nc2cccc(C(=O)O)c2)cc1	FMDV inh 1.6µM
O=C(Nc1ccccc1)Nc1cccc(Cl)c1	HCV inh inconclusive
Cc1cccc(CN2CCC(N3CC(C)OC(C)C3)CC2)c1 (stereo unspecified)	AmpC detergent inconclusive
C[N+](C)(C)CCOC(=O)CBr	HCV inh inconclusive
COc1ccc(N(C)S(=O)(=O)c2cccc(C(=O)Nc3ccc(-n4cnnn4)cc3)c2)cc1	HCV inh inconclusive, FMDV inh 40µM, HCMV antiviral inconclusive
COc1ccc(CCNC(=O)Cn2nc(C)n3nc(-c4ccccc4)cc3c2=O)cc1OC	none
Cc1ccc2sc(N(CCCN(C)C)C(=O)c3ccc(S(=O)(=O)N(C)Cc4ccccc4)cc3)nc2c1C	HCV inh 3.55µM, FMDV inh 31.6µM
Cc1ccc(NC(=S)/C(=C(\[O-])c2ccc(F)cc2)[n+]2ccccc2)cc1	HCMV antiviral -73
CCc1ccc(NC(=S)NC2CC3CCCC(C2)N3Cc2ccccc2)cc1 (stereo unspecified)	HCV inh 10µM, HCMV antiviral inconclusive
Oc1ccc(N=Nc2ccc3c(c2)OCCO3)c2cccnc12	HCV inh inconclusive, FMDV inh inconclusive, HCMV antiviral -98
COc1ccc(CN2C(=O)/C(=C/c3ccncc3)SC2=S)cc1	HCV inh inconclusive, HCMV antiviral -71.8
CCOc1ccc(C(=O)Nc2ccccc2N2CCOCC2)cc1	HCMV antiviral inconclusive
COc1ccc2c(c1)OC(C)CN(CC(=O)NCc1cn[nH]c1-c1ccc(F)cc1)C2 (stereo unspecified)	none (no result: HCV inh, AmpC no deterg, AmpC detergent, HCMV antiviral)
COc1ccc2c(Cl)c(-c3nnc(SCC(N)=O)n3C)sc2c1	HCV inh inconclusive, AmpC detergent inconclusive
Cn1c(=O)n(C)c2cc(N3CCOCC3)c(NS(=O)(=O)c3ccc(Br)cc3)cc21	none (no result: HCV inh, AmpC no deterg)
O=C(CNC1CCCCCC1)Nc1ccccc1N1CCCCC1	HCV inh inconclusive
CSc1ccc(NC(=O)NCCCN2CCC(Cc3ccccc3)CC2)cc1	HCV inh 10µM, HCMV antiviral -63
Cc1ccc(-c2cc(C(=O)N/N=C/c3ccco3)n[nH]2)s1	none
Cc1ccc(C2C(/C=C3/SC(=S)NC3=O)=C(c3cccs3)Oc3ccccc32)cc1 (stereo unspecified)	HCV inh inconclusive, AmpC no deterg 6.3µM, HCMV antiviral -61 (no result: FMDV inh)
O=C(Nc1cccc(C(=O)O)c1)Nc1ccccc1Cl	FMDV inh 10µM
CC(c1ccccc1)N1C(=O)/C(=C/c2ccncc2)SC1=S (stereo unspecified)	HCV inh inconclusive, FMDV inh 31.6µM
CCOc1ccc(NC(=O)CN(C)C(=O)c2ccccc2OCc2cccc(C)c2)cc1OCC	HCV inh 10µM
O=C(N/N=C/C(Br)=C/c1ccccc1)c1ccncc1	HCV inh inconclusive, HCMV antiviral inconclusive
C/C(=N\Nc1cc(C(F)(F)F)ccc1Cl)c1ccncc1	HCV inh 12.6µM
COc1ccc2nc3sc(C(=O)NCCCN4CCc5ccccc5C4)cc3cc2c1	HCV inh 10µM, AmpC detergent inconclusive
COc1ccc(N(C)S(=O)(=O)c2cccc(C(=O)Nc3ccc(OC)nc3)c2)cc1	HCV inh inconclusive, AmpC detergent inconclusive, HCMV antiviral -68 (no result: FMDV inh)
Cc1ccc(CN2CCC(CNC(=O)c3cnn(-c4ccccc4)c3C3CCN(C(=O)OC(C)(C)C)CC3)CC2)cc1	none (no result: HCV inh, AmpC no deterg)
Cc1nc(C)n(CC(=O)NCC2Cc3cc(-c4cccc(OC(F)(F)F)c4)ccc3O2)n1 (stereo unspecified)	none (no result: HCV inh, AmpC no deterg, AmpC detergent, HCMV antiviral)
COc1ccc(C)cc1NC(=O)Nc1cc(C(=O)NCc2ccc(C)cc2)ccc1N1CCCC1	none (no result: HCV inh, AmpC no deterg)
CCCc1cc(=O)oc2c3c(c4c(c12)OC(C)(C)C=C4)OC(C)C(C)C3O (stereo unspecified)	HCV inh 10µM, AmpC detergent inconclusive, HCMV antiviral -76.9
Cc1ccccc1NC(=O)CCc1c(C)nn(-c2ccc(N3CCCCC3)nn2)c1C	HCV inh inconclusive
CC(C)c1ccccc1OCC(=O)Nc1ccc2[nH]ncc2c1	HCV inh 22µM, HCMV antiviral inconclusive
CCOC(=O)N1CCN(c2c(N3CCN(C(=O)OCC)CC3)c(=O)c2=O)CC1	none
Cc1ccc(S(=O)(=O)c2nnn3c2nc(N2CCCCC2)c2ccccc23)cc1	none
COc1ccc(OC)c(CCNc2nc3cnc(-c4ccccc4Oc4ccccc4)cc3n2C)c1	none (no result: HCV inh, AmpC no deterg, FMDV inh, AmpC detergent)
CCOC(=O)NNC(=O)CCn1c2c(c3ccccc31)CCCC2	HCV inh inconclusive, HCMV antiviral -89.4
Nn1c(SCC(=O)NNC(=O)c2ccccc2)nnc1-c1ccccc1F	AmpC detergent inconclusive
O=c1c2ccccc2nc2n1C(CSCc1ccc(Cl)cc1Cl)CS2 (stereo unspecified)	FMDV inh 18µM, AmpC detergent inconclusive
CC(C)Cn1c(C(C)C)nc([N+](=O)[O-])c1Sc1ccc(Cl)cn1	HCV inh inconclusive, FMDV inh inconclusive, AmpC detergent inconclusive
CCOc1ccc(N(CC(=O)Nc2ccccc2C)S(=O)(=O)c2c(C)noc2C)cc1	HCMV antiviral -69
Cc1cc(C)c(CN2CCN(C(=O)Cn3cnc4c(NCc5ccccc5)ncnc43)CC2)c(C)c1	HCV inh inconclusive, FMDV inh 8.9µM (no result: AmpC detergent)
O=C(O)CCCCCN1C(=O)/C(=C/c2ccncc2)SC1=S	HCMV antiviral -77.3
CC(OC(=O)c1cc2sccc2n1C)C(=O)NC(C)(C)C (stereo unspecified)	HCV inh 10µM
Cc1cccc(-c2nc(SCC(=O)NCC3CCCO3)c3c(=O)n(C)c(=O)n(C)c3n2)c1 (stereo unspecified)	none (no result: HCV inh, AmpC no deterg)
Cc1cccc(N2CCN(S(=O)(=O)c3ccc(-c4ccc(=O)[nH]n4)o3)CC2)c1C	HCMV antiviral -63.1
CCOc1ccc(CC(=O)Nc2c(C(=O)c3ccc(F)cc3)oc3ccccc23)cc1OCC	none (no result: HCV inh, AmpC no deterg)
CN1CCN(Cc2nc3ccccc3c(=O)n2Cc2nc(-c3ccc([N+](=O)[O-])cc3)cs2)CC1	HCV inh inconclusive, HCMV antiviral inconclusive
CSc1ccc(/C=N/Nc2cccc(C(=O)O)c2)cc1	FMDV inh 2.24µM (no result: HCMV antiviral)
Nc1ncnc2c1ncn2[C@@H]1O[C@H](COP(=O)(O)O)[C@@H](O)[C@H]1O	HCV inh 0.56µM
CN(C)CCNC(=O)c1cc(Sc2ccc(F)cc2)nc2ccccc12	none (no result: HCV inh, FMDV inh, HCMV antiviral)
COc1ccc(N=Nc2ccc(O)c3ncccc23)cc1	HCV inh inconclusive, HCMV antiviral active
O=C(N/N=C/C(Br)=C\c1ccccc1)c1ccc2nc[nH]c2c1	HCV inh inconclusive, HCMV antiviral -75.9
C=C1CC2(CC(c3ccccc3)OC(c3ccccc3)C2)OC1=O (stereo unspecified)	HCV inh inconclusive, FMDV inh 22µM (no result: AmpC no deterg, AmpC detergent)

Screening results: PubChem, National Center for Advancing Translational Sciences (NCATS)
